For assay [1], the target named is BDNF/NT-3 growth factors receptor (Homo sapiens) (UniProt Q16620). Particulars: at 10 µM.
The target in assay [2] is T1, Tyrosine-protein kinase TXK (Homo sapiens) (UniProt P42681).
T1 sequence (whole entry): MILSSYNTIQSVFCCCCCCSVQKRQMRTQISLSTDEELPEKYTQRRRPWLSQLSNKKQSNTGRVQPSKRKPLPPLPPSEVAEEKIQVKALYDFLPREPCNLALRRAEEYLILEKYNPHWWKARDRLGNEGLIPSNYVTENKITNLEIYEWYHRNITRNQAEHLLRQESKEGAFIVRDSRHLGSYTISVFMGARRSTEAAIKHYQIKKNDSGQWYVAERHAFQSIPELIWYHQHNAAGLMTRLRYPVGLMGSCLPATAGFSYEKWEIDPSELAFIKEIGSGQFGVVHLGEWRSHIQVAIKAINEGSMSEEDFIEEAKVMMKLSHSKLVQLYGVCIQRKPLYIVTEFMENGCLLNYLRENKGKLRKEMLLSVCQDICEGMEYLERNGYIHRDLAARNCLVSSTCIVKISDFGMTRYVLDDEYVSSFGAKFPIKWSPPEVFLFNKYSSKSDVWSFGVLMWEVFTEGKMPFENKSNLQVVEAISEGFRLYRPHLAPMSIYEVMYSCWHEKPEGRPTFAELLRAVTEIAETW
The following applies: at 1 µM.

Assay [3] addresses T1, Tyrosine-protein kinase TXK (Homo sapiens). The following applies: at 10 µM.
Assay [4] concerns the target T2, Serine/threonine-protein kinase ULK3 (Homo sapiens) (UniProt Q6PHR2).
T2 sequence (whole entry): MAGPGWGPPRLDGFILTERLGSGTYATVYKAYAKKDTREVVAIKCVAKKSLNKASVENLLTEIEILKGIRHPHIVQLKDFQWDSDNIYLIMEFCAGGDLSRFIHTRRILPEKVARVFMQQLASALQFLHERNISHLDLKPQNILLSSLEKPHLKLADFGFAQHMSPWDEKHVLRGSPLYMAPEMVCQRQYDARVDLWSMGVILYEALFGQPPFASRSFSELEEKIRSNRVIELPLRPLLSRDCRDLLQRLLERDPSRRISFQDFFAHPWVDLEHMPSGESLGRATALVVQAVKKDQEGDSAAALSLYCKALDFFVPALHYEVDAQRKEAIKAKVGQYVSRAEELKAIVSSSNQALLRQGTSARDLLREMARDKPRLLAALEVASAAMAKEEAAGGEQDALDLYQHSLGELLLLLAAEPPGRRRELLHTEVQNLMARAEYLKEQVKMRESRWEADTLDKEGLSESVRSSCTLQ
Particulars: at 1 µM.

Assay [5] deals with T2, Serine/threonine-protein kinase ULK3 (Homo sapiens). The following applies: at 10 µM.
For assay [6], the target named is Serine/threonine-protein kinase WNK2 (Homo sapiens) (UniProt Q9Y3S1). The following applies: at 1 µM.
The target is the same in assay [7]. The following applies: at 10 µM.
Assay [8] concerns the target Serine/threonine-protein kinase WNK3 (Homo sapiens) (UniProt Q9BYP7). The following applies: at 1 µM.
For assay [9] the target is unchanged. The following applies: at 10 µM.
In assay [10] the target is Tyrosine-protein kinase Yes (Homo sapiens) (UniProt P07947). The following applies: at 1 µM.
Tyrosine-protein kinase Yes (Homo sapiens), sequence (P07947 2-543 limits assumed): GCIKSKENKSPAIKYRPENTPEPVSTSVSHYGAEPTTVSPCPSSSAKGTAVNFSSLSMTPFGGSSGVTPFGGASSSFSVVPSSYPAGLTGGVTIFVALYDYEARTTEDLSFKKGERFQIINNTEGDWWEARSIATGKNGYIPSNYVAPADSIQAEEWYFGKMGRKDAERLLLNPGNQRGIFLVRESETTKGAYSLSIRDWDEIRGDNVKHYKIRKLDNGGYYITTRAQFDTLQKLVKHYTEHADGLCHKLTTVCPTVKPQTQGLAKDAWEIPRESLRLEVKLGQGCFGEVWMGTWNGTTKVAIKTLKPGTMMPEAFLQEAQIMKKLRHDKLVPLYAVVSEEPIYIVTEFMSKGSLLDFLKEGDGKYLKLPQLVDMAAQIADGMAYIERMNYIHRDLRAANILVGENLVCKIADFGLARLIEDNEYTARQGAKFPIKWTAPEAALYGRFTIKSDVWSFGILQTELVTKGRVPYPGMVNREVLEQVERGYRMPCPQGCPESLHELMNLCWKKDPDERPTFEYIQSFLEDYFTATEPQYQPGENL
For assay [11] the target is unchanged. The following applies: at 10 µM.
The target in assay [12] is T3, Tyrosine-protein kinase ZAP-70 (Homo sapiens) (UniProt P43403).
T3 sequence (whole entry): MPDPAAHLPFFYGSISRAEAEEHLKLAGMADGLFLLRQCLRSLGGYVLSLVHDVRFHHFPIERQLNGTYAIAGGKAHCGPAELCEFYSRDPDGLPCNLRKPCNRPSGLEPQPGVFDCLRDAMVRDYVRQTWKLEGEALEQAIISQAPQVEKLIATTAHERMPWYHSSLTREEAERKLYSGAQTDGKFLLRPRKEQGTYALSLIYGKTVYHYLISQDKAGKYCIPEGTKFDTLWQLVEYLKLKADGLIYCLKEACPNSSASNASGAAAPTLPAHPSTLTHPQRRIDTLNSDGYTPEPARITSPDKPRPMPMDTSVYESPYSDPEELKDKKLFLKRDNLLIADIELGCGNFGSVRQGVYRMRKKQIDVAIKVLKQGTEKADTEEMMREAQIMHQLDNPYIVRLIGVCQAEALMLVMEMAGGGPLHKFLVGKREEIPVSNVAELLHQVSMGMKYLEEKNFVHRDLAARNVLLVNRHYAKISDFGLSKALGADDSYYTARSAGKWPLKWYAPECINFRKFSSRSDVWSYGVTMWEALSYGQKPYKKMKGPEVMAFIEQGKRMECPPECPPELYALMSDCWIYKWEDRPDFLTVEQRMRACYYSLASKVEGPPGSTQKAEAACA
Particulars: at 1 µM.

Assay [13] concerns the target Death-associated protein kinase 3 (Homo sapiens) (UniProt O43293). The following applies: at 1 µM.
Assay [14] shares this target. Particulars: at 10 µM.
For assay [15], the target named is RAF proto-oncogene serine/threonine-protein kinase (Homo sapiens) (UniProt P04049). Particulars: at 10 µM.
RAF proto-oncogene serine/threonine-protein kinase (Homo sapiens), sequence (P04049 whole entry): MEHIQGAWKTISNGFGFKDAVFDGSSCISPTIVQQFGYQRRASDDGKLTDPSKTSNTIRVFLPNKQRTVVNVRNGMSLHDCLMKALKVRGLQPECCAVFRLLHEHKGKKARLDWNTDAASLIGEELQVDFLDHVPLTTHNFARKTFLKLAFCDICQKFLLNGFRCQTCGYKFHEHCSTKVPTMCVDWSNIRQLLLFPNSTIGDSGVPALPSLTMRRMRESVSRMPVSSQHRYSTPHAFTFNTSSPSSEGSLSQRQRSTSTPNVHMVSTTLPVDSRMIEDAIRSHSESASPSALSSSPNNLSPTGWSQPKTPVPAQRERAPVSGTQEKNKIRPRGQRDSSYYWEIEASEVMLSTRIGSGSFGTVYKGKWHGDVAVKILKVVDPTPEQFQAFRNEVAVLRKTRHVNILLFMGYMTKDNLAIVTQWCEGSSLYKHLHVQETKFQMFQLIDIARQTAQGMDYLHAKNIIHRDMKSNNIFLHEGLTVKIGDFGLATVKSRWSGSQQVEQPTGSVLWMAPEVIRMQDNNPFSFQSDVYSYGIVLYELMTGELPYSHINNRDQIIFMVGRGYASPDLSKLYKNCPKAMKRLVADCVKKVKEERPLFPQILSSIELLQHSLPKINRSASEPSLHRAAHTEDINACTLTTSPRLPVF
Assay [16] has as its target T4, Serine/threonine-protein kinase ULK2 (Homo sapiens) (UniProt Q8IYT8).
T4 sequence (whole entry): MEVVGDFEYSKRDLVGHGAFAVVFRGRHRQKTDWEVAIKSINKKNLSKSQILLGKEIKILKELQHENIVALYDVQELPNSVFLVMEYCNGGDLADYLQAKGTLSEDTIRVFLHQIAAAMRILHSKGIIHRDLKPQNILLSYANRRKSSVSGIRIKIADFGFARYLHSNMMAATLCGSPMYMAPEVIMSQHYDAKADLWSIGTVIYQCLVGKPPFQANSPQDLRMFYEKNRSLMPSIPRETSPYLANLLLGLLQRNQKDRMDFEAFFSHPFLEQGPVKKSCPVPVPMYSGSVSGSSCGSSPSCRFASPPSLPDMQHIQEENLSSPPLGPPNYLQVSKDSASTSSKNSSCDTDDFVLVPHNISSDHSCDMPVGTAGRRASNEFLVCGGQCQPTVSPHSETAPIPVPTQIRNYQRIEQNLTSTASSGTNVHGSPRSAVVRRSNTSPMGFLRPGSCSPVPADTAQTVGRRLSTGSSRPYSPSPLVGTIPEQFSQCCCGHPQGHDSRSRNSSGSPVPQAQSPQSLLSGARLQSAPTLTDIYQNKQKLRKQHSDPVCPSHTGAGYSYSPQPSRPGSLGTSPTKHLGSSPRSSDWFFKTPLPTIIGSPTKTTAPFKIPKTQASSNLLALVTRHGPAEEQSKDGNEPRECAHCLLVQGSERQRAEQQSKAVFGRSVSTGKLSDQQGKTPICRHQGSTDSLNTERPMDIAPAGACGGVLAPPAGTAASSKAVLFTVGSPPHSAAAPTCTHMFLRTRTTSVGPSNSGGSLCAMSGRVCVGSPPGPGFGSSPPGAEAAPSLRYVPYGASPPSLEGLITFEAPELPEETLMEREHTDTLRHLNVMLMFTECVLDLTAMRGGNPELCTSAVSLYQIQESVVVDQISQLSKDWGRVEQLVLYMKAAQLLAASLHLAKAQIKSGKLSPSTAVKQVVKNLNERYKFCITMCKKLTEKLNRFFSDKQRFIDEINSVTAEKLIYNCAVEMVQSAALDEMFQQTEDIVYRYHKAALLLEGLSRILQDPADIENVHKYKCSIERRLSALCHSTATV
The following applies: at 1 µM.

Assay [17] concerns the target T4, Serine/threonine-protein kinase ULK2 (Homo sapiens). The following applies: at 10 µM.
In assay [18] the target is Serine/threonine-protein kinase VRK2 (Homo sapiens) (UniProt Q86Y07). Particulars: at 1 µM.
Serine/threonine-protein kinase VRK2 (Homo sapiens), sequence (Q86Y07 whole entry): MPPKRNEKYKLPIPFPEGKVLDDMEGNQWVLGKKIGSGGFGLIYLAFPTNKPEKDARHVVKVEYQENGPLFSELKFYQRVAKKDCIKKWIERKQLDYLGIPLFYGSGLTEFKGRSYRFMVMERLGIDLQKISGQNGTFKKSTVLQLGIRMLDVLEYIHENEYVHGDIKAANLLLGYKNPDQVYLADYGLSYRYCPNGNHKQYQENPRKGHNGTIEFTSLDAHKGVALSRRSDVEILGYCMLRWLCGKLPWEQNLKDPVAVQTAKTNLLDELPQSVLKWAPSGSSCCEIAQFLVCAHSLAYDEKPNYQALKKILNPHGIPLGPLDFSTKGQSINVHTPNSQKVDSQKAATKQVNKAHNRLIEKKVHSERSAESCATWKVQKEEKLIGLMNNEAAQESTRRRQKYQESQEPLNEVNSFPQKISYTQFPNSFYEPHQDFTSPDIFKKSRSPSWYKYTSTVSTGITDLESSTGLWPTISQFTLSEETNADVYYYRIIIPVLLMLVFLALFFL
For assay [19] the target is unchanged. The following applies: at 10 µM.
The target of assay [20] is RAF proto-oncogene serine/threonine-protein kinase (Homo sapiens) (UniProt P04049). The following applies: at 1 µM.

BDNF/NT-3 growth factors receptor (Homo sapiens), sequence (Q16620 32-822 limits assumed): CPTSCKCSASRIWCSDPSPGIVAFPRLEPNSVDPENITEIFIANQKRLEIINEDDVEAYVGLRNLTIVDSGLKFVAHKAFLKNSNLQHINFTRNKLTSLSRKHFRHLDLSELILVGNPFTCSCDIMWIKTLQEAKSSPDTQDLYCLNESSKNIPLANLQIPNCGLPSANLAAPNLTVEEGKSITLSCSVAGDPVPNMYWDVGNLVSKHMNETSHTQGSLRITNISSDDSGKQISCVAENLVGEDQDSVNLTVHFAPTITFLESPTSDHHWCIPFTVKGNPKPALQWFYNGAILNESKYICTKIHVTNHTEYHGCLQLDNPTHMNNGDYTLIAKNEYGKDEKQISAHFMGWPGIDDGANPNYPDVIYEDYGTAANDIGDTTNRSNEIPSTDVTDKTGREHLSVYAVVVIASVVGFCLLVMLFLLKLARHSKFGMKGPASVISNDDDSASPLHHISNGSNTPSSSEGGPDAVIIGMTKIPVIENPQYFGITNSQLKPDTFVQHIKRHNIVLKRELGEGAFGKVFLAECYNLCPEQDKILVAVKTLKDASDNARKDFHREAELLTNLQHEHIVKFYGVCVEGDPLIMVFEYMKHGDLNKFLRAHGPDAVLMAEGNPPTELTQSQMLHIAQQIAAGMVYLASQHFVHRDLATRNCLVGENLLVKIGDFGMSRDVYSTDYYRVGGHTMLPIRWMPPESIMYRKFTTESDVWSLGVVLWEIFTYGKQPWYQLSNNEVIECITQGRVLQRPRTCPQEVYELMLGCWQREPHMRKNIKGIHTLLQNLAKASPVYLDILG
Serine/threonine-protein kinase WNK3 (Homo sapiens), sequence (Q9BYP7 whole entry): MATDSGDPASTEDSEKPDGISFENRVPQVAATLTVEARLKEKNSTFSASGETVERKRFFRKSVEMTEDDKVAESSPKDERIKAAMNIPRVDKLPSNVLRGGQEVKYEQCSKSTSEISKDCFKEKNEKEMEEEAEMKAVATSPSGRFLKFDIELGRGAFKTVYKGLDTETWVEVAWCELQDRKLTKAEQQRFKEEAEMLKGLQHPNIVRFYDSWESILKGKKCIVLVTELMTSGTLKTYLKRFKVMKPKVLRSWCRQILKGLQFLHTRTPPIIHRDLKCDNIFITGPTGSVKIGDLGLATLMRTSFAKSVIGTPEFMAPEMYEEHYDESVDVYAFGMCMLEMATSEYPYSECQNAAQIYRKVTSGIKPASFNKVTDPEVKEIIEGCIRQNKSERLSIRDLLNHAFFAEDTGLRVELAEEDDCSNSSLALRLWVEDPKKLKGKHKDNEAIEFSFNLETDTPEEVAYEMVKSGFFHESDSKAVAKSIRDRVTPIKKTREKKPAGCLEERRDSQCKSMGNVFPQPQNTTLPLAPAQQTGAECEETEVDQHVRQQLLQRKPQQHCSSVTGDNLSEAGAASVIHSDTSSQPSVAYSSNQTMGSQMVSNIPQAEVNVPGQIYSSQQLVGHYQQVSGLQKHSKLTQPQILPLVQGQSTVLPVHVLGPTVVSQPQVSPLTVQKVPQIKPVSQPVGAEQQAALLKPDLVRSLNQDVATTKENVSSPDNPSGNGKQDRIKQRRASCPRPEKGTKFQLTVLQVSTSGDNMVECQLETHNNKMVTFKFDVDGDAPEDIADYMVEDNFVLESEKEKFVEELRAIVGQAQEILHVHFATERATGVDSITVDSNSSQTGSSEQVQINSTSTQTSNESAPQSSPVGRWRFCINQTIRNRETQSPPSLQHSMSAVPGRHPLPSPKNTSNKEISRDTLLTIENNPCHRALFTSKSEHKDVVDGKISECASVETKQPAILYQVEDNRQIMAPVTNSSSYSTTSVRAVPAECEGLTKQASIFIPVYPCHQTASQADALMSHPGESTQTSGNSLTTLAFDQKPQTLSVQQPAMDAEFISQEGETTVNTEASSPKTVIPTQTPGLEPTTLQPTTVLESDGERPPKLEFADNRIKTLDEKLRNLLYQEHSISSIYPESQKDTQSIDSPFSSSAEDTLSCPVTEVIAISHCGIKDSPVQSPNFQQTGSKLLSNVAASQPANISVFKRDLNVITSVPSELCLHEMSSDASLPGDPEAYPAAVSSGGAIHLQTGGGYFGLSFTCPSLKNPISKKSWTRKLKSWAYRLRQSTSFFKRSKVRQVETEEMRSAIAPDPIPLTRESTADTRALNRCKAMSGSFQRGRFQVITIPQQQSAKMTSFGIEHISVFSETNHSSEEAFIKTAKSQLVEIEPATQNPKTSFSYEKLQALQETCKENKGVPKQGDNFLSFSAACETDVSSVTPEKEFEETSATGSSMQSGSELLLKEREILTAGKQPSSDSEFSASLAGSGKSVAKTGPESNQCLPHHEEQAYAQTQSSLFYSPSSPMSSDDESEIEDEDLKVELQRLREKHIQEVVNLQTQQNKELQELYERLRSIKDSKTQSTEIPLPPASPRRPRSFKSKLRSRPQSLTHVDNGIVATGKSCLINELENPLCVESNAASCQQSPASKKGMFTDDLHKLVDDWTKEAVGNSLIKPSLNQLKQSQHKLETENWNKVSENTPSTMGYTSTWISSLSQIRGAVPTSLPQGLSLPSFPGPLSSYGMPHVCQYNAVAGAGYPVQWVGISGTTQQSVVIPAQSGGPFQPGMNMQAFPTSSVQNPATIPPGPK
Death-associated protein kinase 3 (Homo sapiens), sequence (O43293 whole entry, looked up): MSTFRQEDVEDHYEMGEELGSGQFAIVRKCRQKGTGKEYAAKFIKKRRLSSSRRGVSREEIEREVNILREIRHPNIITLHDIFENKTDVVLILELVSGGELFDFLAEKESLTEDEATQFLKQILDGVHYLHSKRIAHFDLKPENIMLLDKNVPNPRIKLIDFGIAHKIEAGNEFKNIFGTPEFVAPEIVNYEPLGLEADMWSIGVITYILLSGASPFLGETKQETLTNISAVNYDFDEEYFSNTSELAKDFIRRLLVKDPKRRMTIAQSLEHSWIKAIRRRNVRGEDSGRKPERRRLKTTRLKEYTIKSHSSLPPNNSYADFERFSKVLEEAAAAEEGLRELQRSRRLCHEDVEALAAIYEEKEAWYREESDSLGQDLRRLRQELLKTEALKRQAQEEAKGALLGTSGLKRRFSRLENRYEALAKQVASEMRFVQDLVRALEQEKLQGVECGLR

In the case of `Cc1cc(Nc2nc(-c3ccccc3)nc3ccccc23)n[nH]1`, the residual activity (as a rule, the signal under treatment as a percentage of the control signal) in [1] is 0%; in [2], 30%; in [3] it was 2%; in assay [4] it was 29%; in assay [5] it was 4%; in [6], 74% (inactive). Further, the residual activity was 27% in assay [7]; 74% (inactive) in assay [8]; 31% in [9]; 6% in assay [10]; 1% in assay [11]; 114% in [12]. The results for the residual activity in assay [13], in assay [14] and in assay [15] were 46%, 13% and 62%, respectively.

As to `Cc1cncc2cccc(S(=O)(=O)N3CCCN(C(=O)CN)C[C@H]3C)c12`, the residual activity was determined as 100% in assay [2]; 91% in [3]; 93% in [16]; 47% in [17]; 97% in assay [4]; 59% in assay [5]. Also, the residual activity in assay [18] is 94% (inactive); in assay [19] it was 66%; in [9], 92%; in [11] it was 49%; in [20] it was 79%; in [15], 95%.

As to `O=C(Nc1cccc(Nc2nccc(Nc3cccc(C(F)(F)F)c3)n2)c1)C1CC1`, the residual activity in [1] was -5%; in assay [2], 60%; in [3], 15%; in assay [16] it was 101%; in assay [17], 88%; in assay [4], 97%. Moreover, the residual activity in [5] is 66%; in assay [18], 93% (inactive); in [19], 85%; in assay [6], 104% (inactive); in assay [7], 50%; in assay [8], 90% (inactive). The residual activity was determined as 65% in assay [9]; 56% in assay [10]; 51% in assay [11]; 113% in assay [12]; 84% in assay [13]; 49% in assay [14]. The residual activity is 89% in [20] and 85% in assay [15].

In the case of `CO[C@@H]1[C@H](N(C)C(=O)c2ccccc2)C[C@H]2O[C@]1(C)n1c3ccccc3c3c4c(c5c6ccccc6n2c5c31)C(=O)NC4`, the residual activity in assay [1] was -12%; in assay [2] it was 82%; in assay [3], 69%; in assay [17], 76%; in assay [4], 17%; in [5], 5%. Also, the residual activity in assay [18] was 99% (inactive); in assay [19] it was 94%; in assay [6], 90% (inactive); in assay [7], 60%; in [8], 91% (inactive); in [9], 76%. Also, the residual activity in [10] is 5%; in assay [11] it was 4%; in assay [12] it was 70%; in [13], 56%; in assay [14], 59%; in [20], 80%. Besides, in [15], the residual activity came out at 90%.

With `O=C1Nc2ccccc2/C1=C1/Nc2ccccc2/C1=N\OCCC(O)CO` (stereo not drawn), the residual activity in [1] was found to be 0%; in [2] it was 31%; in [3], 3%; in assay [16] it was 98%; in assay [17], 74%; in assay [4], 27%. The residual activity in assay [5] was 5%; in assay [18], 69% (inactive); in assay [19] it was 26%; in assay [6] it was 71% (inactive); in assay [7], 40%; in assay [8] it was 76% (inactive). For the same compound, the residual activity is 50% in assay [9]; 8% in assay [10]; 2% in [11]; 97% in assay [12]; 63% in assay [13]; 54% in [14]. Also, the residual activity in [20] amounted to 54%; in [15] it was 60%.

`N#Cc1cnc2cnc(NCc3cccnc3)cc2c1Nc1ccc(F)c(Cl)c1`: the residual activity in assay [1] is 1%; in [2], 86%; in assay [3], 69%; in [4], 100%; in assay [5], 88%; in [19] it was 93%. The residual activity in [8] was 97% (inactive); in assay [9] it was 87%; in [10] it was 9%; in assay [11] it was 5%; in assay [12], 44%; in [13], 65%. In addition, the residual activity in assay [14] was 48%; in assay [20], 77%; in [15] it was 91%.

Consider `COc1cc2ncnc(Nc3ccc(NC(=O)c4ccccc4)cc3)c2cc1OC`, for which the residual activity in [1] is 21%; in assay [2] it was 95%; in assay [3] it was 82%; in [16] it was 108%; in [17] it was 104%; in assay [4] it was 99%. Also, the residual activity in assay [5] is 69%; in assay [18], 110% (inactive); in [19], 55%; in assay [6], 52% (inactive); in [7], 25%; in assay [8], 59% (inactive). The residual activity in assay [9] worked out at 23%; in assay [10] it was 96%; in assay [11], 30%; in assay [13], 97%; in [14], 84%; in [20], 86%. For the same compound, the residual activity in assay [15] turned out to be 93%.

Turning to `Nc1nc(Nc2ccc(S(N)(=O)=O)cc2)nn1C(=S)Nc1c(F)cccc1F`, the residual activity in assay [1] amounted to 0%; in [2] it was 71%; in assay [3], 32%; in assay [16], 4%; in assay [17] it was 0%; in [4], 0%. The residual activity was 1% in assay [5]; 84% (inactive) in assay [18]; 37% in assay [19]; 77% (inactive) in assay [8]; 64% in [9]; 3% in [10]. The residual activity in [11] amounted to 2%; in assay [12], 124%; in assay [13], 90%; in [14], 78%; in assay [20] it was 82%; in assay [15], 26%.

Regarding `Oc1c2ccccc2c2c3c(cccc13)N=N2`, the residual activity turned out to be 5% in [1]; 58% in assay [2]; 23% in assay [3]; 90% in assay [16]; 45% in assay [17]; 73% in assay [4]. Moreover, the residual activity in assay [5] was 43%; in [18], 78% (inactive); in [19], 36%; in assay [6] it was 79% (inactive); in assay [7], 77%; in assay [8] it was 87% (inactive). The residual activity in [9] is 77%; in assay [10], 98%; in [11], 51%; in assay [12], 94%; in assay [13], 87%; in assay [14], 45%. In addition, the results for the residual activity in assay [20] and in assay [15] were 69% and 61%, respectively.
